Values joined by “and” are separate entries in the source; they are usually repeats but may differ in a detail not shown here. Equal values may be shown once. Results filed as inconclusive are left out. Some compounds were tested as several samples or in several runs, with calls that do not always agree. Active and inactive are the calls of the source. Calls follow the shape of the dose curve; as a rule, active = well fitted inhibition curve with a large enough effect in the repeat runs; inconclusive = weak or mixed curves; inactive = flat fitted curve, though single readings scatter.
molecular target: Cytochrome P450 2D6 (Homo sapiens) (UniProt P10635); assay: Cytochrome P450 family 2 subfamily D member 6 (CYP2D6) small molecule antagonists: luciferase biochemical (cell-free) qHTS assay (AID 1645840); conditions: P450-Glo CYP2D6 enzyme, luciferin luminescence, 1 h; series mostly up to 57.4 µM; activity change, negative = inhibition: at the top concentration; also: nearly all actives have a fitted effect of over 55% in size
Sequence (P10635 whole entry, looked up): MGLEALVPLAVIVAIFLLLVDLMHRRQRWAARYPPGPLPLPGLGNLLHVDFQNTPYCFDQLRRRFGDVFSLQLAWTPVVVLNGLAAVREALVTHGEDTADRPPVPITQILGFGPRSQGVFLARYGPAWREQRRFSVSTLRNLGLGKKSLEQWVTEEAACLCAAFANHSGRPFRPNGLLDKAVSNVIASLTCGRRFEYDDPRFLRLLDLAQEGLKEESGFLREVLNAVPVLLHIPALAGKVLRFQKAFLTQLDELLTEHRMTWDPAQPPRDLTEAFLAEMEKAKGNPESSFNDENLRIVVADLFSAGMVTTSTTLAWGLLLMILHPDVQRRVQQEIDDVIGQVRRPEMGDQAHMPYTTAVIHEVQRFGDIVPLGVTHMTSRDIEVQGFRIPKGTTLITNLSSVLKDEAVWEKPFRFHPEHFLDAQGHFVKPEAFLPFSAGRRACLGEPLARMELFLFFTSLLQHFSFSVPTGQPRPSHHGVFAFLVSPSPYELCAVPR
Method: National Center for Advancing Translational Sciences [NCATS] Assay Overview: Cytochrome P450 (CYP) enzymes are membrane-bound hemeproteins that play a key role in metabolism of drugs and xenobiotics. Assaying the effect of chemicals on CYP isozymes is useful to minimize the adverse drug reactions and toxicities in drug development process. Chemical compounds were tested for their effect on CYP enzyme activities by using P450-Glo (TM) screening systems (Promega Corporation, Madison, WI). These systems provide a luminescent method containing proluciferin substrates and are converted to luciferin products by CYP isozymes. The luciferin products formed are detected with a luciferin detection reagent, and the amount of light produced is proportional to CYP activity. P450-Glo (TM) CYP2D6 screening system (Catalog. No. V9890) was used to detect the compounds that interfere in CYP2D6 activity.
Assay Protocol Summary: Two ul of enzyme-substrate mix was dispensed into medium binding white/solid 1536-well plates (Greiner Bio-One North America Inc., Monroe, NC) using a Flying Reagent Dispenser (FRD, Aurora Discovery, San Diego, CA). […] The assay plates were incubated at room temperature for 10 min. Then 2 ul of NADPH regeneration solution was added to each well of the assay plates using an FRD and incubated at room temperature for 1 h. The reaction was stopped by adding 4 ul of detection reagent using an FRD and after 20 min incubation at room temperature, the luminescence signal was measured using a ViewLux plate reader (Perkin Elmer, Shelton, CT). Data were expressed as relative luminescence units.
% is scaled to controls: 0 for no effect and ±100 for the full control effect; potency is read from the fitted curve at half-maximal effect.

Structure (SMILES) | Potency | activity change, negative = inhibition
O=C1CC2(CCCC2)[C@H](O)C(=O)N1CCCCN1CCN(c2ncccn2)CC1 | 12 µM (active) | 
Cc1ccc(NC(=O)C(=O)NC2CC(C)(C)NC(C)(C)C2)cc1 |  | 12.1% (inactive)
c1ccc(-c2ncc(CN3CCN(c4ncccn4)CC3)[nH]2)cc1 | 0.952 µM (active) | 
O=C(Nc1nc2ccccc2n1CCc1ccccc1)c1ccccc1 |  | -4.16% (inactive)
CC(NC(=O)CCc1nc2ccccc2c(=O)[nH]1)c1ccccc1 (stereo not given) |  | 1.33% (inactive)
COc1ccc(C2(O)CCC(N3CC[C@@H](NC(=O)CNC(=O)c4cccc(C(F)(F)F)c4)C3)CC2)cn1 (stereo not given in full) | 10.7 µM (active) | 
COC(=O)N1CCC(n2ncc3c(N4CCOCC4)nc(-c4ccc(NC(=O)Nc5ccc(CO)cc5)cc4)nc32)CC1 | 8.49 µM (active) | 
O=C(O)c1ccccc1NCCc1ccccc1 | 11 µM (active) | 
Cc1ccc(C)c(OCCn2cc(C(=O)O)c3ccccc32)c1 |  | -3.65% (inactive)
CCOC(=O)CCN(C(=O)c1ccc2c(c1)nc(CNc1ccc(C(=N)N)cc1)n2C)c1ccccn1 |  | -8.2% (inactive)
COc1ccc(F)cc1-c1cc(NC(=O)[C@@H]2CCCNC2)ncc1Cl |  | -29.4% (inactive)
O=C1N=C(N2CCOCC2)CN1c1ccc(Cl)cc1 |  | 1.47% (inactive)
COc1cc2c(NC3CCN(CC4CCCCC4)CC3)nc(N3CCCN(C(C)C)CC3)nc2cc1OCCCN1CCCCC1 | 12 µM (active) | 
Nc1nc(Nc2ccc(S(N)(=O)=O)cc2)n(C(=S)Nc2c(F)cccc2F)n1 | 10.7 µM (active) | 
Cc1noc(-c2ccc(-c3ccc(CC(=O)O)cc3)cc2)c1NC(=O)O[C@H](C)c1ccccc1 |  | 0.741% (inactive)
CCN1CCN(Cc2ccc(NC(=O)c3ccc(C)c(NC(=O)c4cncc(-c5cccs5)c4)c3)cc2C(F)(F)F)CC1 | 3.38 µM (active) | 
O=C(NCc1cccc(O)c1)Nc1nc(-c2ccncc2)cs1 | 0.849 µM (active) | 
CCC(COC)n1nnc2c(Nc3ccc(OC)cc3C)nc(C)cc21 (stereo not given) | 10.7 µM (active) | 
N#Cc1ccc(-c2cnc3[nH]cc(NC(=O)c4cccnc4)c3c2)cc1 |  | 0.769% (inactive)
CC1(C)CCC(C)(C)c2cc(C3(c4ccc(C(=O)O)cc4)OCCO3)ccc21 |  | -3.68% (inactive)

Structure (SMILES) | Potency | activity change, negative = inhibition
Cc1ccc(-c2ccc3c(ccc4sc5c(c43)NC[C@@H](C)NC5=O)n2)cn1 |  | 4.79% (inactive)
CNC(=O)c1cccc(-c2ccc3c(N4CCOC[C@@H]4C)nc(N4CCOC[C@@H]4C)nc3n2)c1 | inactive and 15.1 µM (active) | 
COc1ccc(C(=O)C2CCN(CC(=O)N(Cc3nc4c(c(=O)[nH]3)COCC4)CC3CC3)CC2)cc1 |  | -16.1% (inactive)
CCOCCOC(=O)/C=C/c1ccc(OC)cc1 |  | -11.7% (inactive)
O=C(CN1C(=O)C2(CCCC2)NCC1c1cc(F)cc(F)c1)Nc1ccc2c(c1)CC1(C2)C(=O)Nc2ncccc21 (stereo not given) |  | -18.7% (inactive)
CCCNc1ccc2ncc(-c3ccc4[nH]ncc4c3)n2n1 |  | 12.8% (inactive)
COc1ccccc1Oc1ccc(N(Cc2cccnc2)S(=O)(=O)CC(F)(F)F)cc1 | 13.5 µM (active) | 
Nc1nccn2c(C3CCC(C(=O)O)CC3)nc(-c3cc4cccc(Cl)c4[nH]3)c12 (stereo not given) |  | -2.45% (inactive)
CCN(CC)CCN(Cc1ccc(-c2ccc(C(F)(F)F)cc2)cc1)C(=O)Cn1c(SCc2ccc(F)cc2)nc(=O)c2c1CCC2 | 9.52 µM (active) | 
CC(C)(F)C[C@@H](N[C@@H](c1ccc(-c2ccc(S(C)(=O)=O)cc2)cc1)C(F)(F)F)C(=O)NC1(C#N)CC1 | 2.68 µM (active) | 
CC1(c2nc3c(C(N)=O)cccc3[nH]2)CCCN1 (stereo not given) |  | -1.76% (inactive)
Cc1ccc(N)cc1O | 2.45 µM (active) | 
C=C(F)c1sc(CNCCCNc2cc(=O)c3ccccc3[nH]2)c(C)c1Br | 1.07 µM (active) | 
O=C(c1ccccc1)c1ccc2nc(NC(=O)c3csc(C4CCN(c5ncnc6ccsc56)CC4)n3)[nH]c2c1 |  | 1.43% (inactive)
Cc1ccc(S(=O)(=O)Cc2nc(-c3ccc(C(=O)NCc4cccnc4)cc3)oc2C)cc1 |  | -5.08% (inactive)
Cc1c(C(=O)Nc2ccc(N3CC(C)OC(C)C3)nc2)cccc1-c1ccc(OC(F)(F)F)cc1 (stereo not given) |  | 1.63% (inactive)
Cc1cc(C(=O)Nc2cccc(C(=O)Nc3cccc(C(F)(F)F)c3)c2)on1 |  | 11.5% (inactive)
Cc1c[nH]c2nccc(Oc3c(F)cc(Nc4cc(Cl)nc(N)n4)cc3F)c12 | 6.74 µM (active) | 
COc1cccc(C(=O)N2CCN(C(=O)COc3cccc(C)c3)CC2)c1OC |  | 5.33% (inactive)
Cc1cc(C)c2c(N)c(C(=O)NCc3ccc(Cl)cc3)sc2n1 | 13.5 µM (active) | 

From PubChem BioAssay (NCATS)
